Sm TGR block: qHTS Assay for the Inhibitors of Schistosoma Mansoni Peroxiredoxins. Schistosoma mansoni thioredoxin glutathione reductase (TGR), Q962Y6. purified TGR, DTNB reduction, TNB absorbance 405 nm. Potency, µM (titrated, usually from 114 µM), for inactives: at the highest dose activity change, negative = inhibition, actives largely listed as inhibitors. actives 3% (n = 360,000); further: potency means the concentration at half of the fitted maximal effect; on the % scale 0 is the no-effect control and ±100 the full control effect; nearly all actives have a fitted effect of over 60% in size
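Kinetic colorimetric format: TGR-catalysed, NADPH-driven DTNB reduction monitored via TNB absorbance. Enzyme dispensed at 20 nM; compound exposure 15 min at room temperature before reaction start.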
FBPA Giardia inh: qHTS Assay for Inhibitors of Fructose-1,6-bisphosphate Aldolase from Giardia Lamblia | A8B2U2 | purified Giardia FBPA | Potency, µM (series often up to 59.6 µM), for inactives: top-dose activity, negative = inhibition, actives largely listed as inhibitors | actives 0.71% (n = 290,000); further: potency means the concentration at half of the fitted maximal effect; on the % scale 0 is the no-effect control and ±100 the full control effect; nearly all actives have a fitted effect of over 55% in size
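Giardia FBPA (40 nM reagent) was preincubated 10 min at RT with compound (up to 57.5 uM final), then substrate plus GAPDH/TPI/NAD/arsenate coupling system with diaphorase/resazurin was added; resorufin fluorescence (525/598 nm) was read after 20 min.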
Tb PYK inh: qHTS of Trypanosoma Brucei Inhibitors. TbPYK enzyme, Kinase-Glo Plus ATP luminescence, 45 min. actives 0.12% (n = 410,000). pyruvate kinase (Trypanosoma brucei), Q57TT1. Potency, µM (doses to about 76.8 µM), without a hit: at the highest dose activity, negative = inhibition, hits mostly inhibitors; further: potency means the concentration at half of the fitted maximal effect; on the % scale 0 is the no-effect control and ±100 the full control effect; nearly all actives have a fitted effect of over 50% in size
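T. brucei PYK with substrate was exposed to pin-transferred compounds across a concentration series, then started with 130 uM ADP (final). After 45 min at room temperature, Kinase-Glo Plus luminescence was read, normalized and curve-fitted.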
Shiga toxin inh: A qHTS for Small Molecule Inhibitors of Shiga Toxin; Vero cells, Shiga toxin protein synthesis inhibition reporter; inhibition, % at 38.7 µM; actives 9.2% (n = 290,000); AID 2315, 2010; in the data active means inhibition mostly above about 28%, no sharp cut-off; inactive means mostly below about 43%; further: 0% is about no effect
LmPK inh: qHTS Assay for Inhibitors of Leishmania Mexicana Pyruvate Kinase (LmPK). Q27686. purified LmPK, Kinase-Glo ATP luminescence, 1 h. Potency, µM (top dose mostly 57.5 µM), inactives show top-dose activity change, negative = inhibition, hits mostly inhibitors. actives 0.37% (n = 290,000). AID 1721, 2009; further: potency means the concentration at half of the fitted maximal effect; on the % scale 0 is the no-effect control and ±100 the full control effect
Target sequence (Q27686 whole entry, looked up): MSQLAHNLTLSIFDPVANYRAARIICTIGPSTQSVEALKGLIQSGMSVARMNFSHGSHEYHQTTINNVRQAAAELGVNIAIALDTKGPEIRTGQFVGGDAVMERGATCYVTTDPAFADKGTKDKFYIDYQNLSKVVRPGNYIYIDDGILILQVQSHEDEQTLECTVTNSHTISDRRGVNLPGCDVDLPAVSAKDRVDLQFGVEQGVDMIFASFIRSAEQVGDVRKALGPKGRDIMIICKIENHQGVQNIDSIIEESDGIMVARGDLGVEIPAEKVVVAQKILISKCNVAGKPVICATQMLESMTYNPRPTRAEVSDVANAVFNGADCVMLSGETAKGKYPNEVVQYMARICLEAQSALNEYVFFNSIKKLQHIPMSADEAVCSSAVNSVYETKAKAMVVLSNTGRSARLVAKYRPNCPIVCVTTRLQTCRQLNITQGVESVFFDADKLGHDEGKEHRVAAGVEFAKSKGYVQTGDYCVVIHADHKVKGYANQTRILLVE
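Pyruvate kinase activity monitored as ATP production (luciferase luminescence). Conditions: 0.1 nM enzyme, 0.5 mM PEP, 0.1 mM ADP, 1 h, RT; normalized against uninhibited and no-enzyme wells.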
CHX counter: Cycloheximide Counterscreen for Small Molecule Inhibitors of Shiga Toxin | actives 12% (n = 300,000) | AID 2314, 2010 | max response, % | cell reporter, cycloheximide protein synthesis inhibition counterscreen; in the data active means max response mostly above about 13%, no sharp cut-off; inactive means mostly below about 14%; further: read at 38.3 µM for the half of the compounds with a filed dose; 0% is about no effect
Starred values were filed as active, the others as inactive; ? = inconclusive; . = no result shown; [ ] = dose if it differs, or a comment. Only a selection was taken, and hits are over-represented in it overall. Unless noted, the call rests on the fitted dose curve; in most records, active means well fitted curve in the direction sought with a large enough effect; inconclusive means small, poorly fitted or top-dose-only effect, or another doubt; inactive means no such curve, though single readings can be large; an effect the other way counts as inactive or inconclusive.

SMILES	Sm TGR block	FBPA Giardia inh	Tb PYK inh	Shiga toxin inh	LmPK inh	CHX counter
O=c1cc(-c2ccccc2)n(S(=O)(=O)c2ccccc2)o1	0%	-10%	-1%	-9	-11%	16*
CC(=O)c1c(C)oc2c1C(=O)c1ccccc1C2=O	4%	?	-9%	23	-6%	-3
COc1ccc(NC(=O)c2c(N)no[n+]2[O-])cc1	-14%	2%	3%	48	-4%	16*
CCOC(=O)C1CCN(C(=O)c2cc3ccc4ccc(C)[nH]c4c3n2)CC1	11%	.	3%	.	.	.
CCc1cc2cc(C(=O)N3CCN(Cc4ccccc4)CC3)sc2s1	6%	-12%	-2%	49*	1%	22*
Cc1csc(NC(=O)Cc2ccccc2Cl)n1	-20%	-10%	4%	110*	-2%	40*
Cc1ccc2c(COC(=O)c3n[nH]c4ccccc34)cc(=O)oc2c1	3%	-1%	-3%	78*	-1%	32*
CCC1(C(=O)NC(=Nc2ccccc2)Nc2ccccc2)CCOC1=O (centres undefined)	.	.	-6%	.	.	.
O=C1CC(c2cccc(Cl)c2)CC(O)=C1C=Nc1cccc(Cl)c1 (centres undefined)	1%	4%	-9%	4	-3%	-1
CCCc1cc(C(=O)OCC(=O)N2CCN(c3ccc(OC)cc3)CC2)sc1C	5%	.	-7%	.	.	.
Cn1nc(-c2ccccn2)nc2c(=O)n(C)c(=O)nc1-2	?	?	0%	25	0%	8
CC(=NNc1ccc([N+](=O)[O-])cn1)c1ccccc1	.	.	-2%	.	.	.
O=C(CCCC[C@@H]1SC[C@H]2NC(=O)N[C@H]12)Nc1ccc(C(=O)O)cc1	.	11%	.	-3	.	4
O=C(Nc1ccc(N2CCOCC2)c(Cl)c1)c1ccco1	12%	-17%	-9%	46	-6%	34*
CCCN(Cc1cccs1)C(=O)Nc1ccc(Br)cc1F	1%	.	4%	.	.	.
Cc1ccc(-c2noc(-c3cc(-c4ccc(F)cc4)n[nH]3)n2)cc1	-1%	.	2%	.	.	.
COC(=O)c1ccc(COc2ccc(/C=C(\C#N)c3nc4ccccc4[nH]3)cc2OC)o1	-1%	0%	2%	81*	2%	33*
CCCCn1c(=O)n(CC2CCC(C(=O)NCCCOC)CC2)c(=O)c2sccc21 (centres undefined)	1%	.	3%	.	.	.
CCn1c(=NC(=O)c2ccc(S(=O)(=O)N3CCCCC3)cc2)sc2cccc(OC)c21	6%	.	6%	.	.	.
COc1cc2c(cc1NC(=O)COC(=O)Cn1cnc3ccccc31)oc1ccccc12	-1%	-1%	0%	79*	5%	36*
CC(NC(=O)c1noc2c1CCCCC2)c1ccccc1 (centres undefined)	-14%	2%	1%	45*	1%	33*
Fc1ccccc1OCCn1c(=S)[nH]c2ccccc21	-4%	22%	-25%	28*	0%	24*
COc1ccc(Cl)cc1C(Nc1cccnc1)c1ccc2cccnc2c1O (centres undefined)	0.1µM*	?	145%	-6	34%	1
CC(=O)Nc1ccc(C(=O)/C=C/c2ccco2)cc1	8.9µM*	-21%	-17%	-7	1%	-1
Cc1cccc(NC(=S)N/N=C/c2c[nH]c3ccccc23)c1	-10%	7%	-4%	40*	3%	14*
SMILES	Sm TGR block	FBPA Giardia inh	Tb PYK inh	Shiga toxin inh	LmPK inh	CHX counter
Clc1cccc(-c2cccc3nccn23)c1	.	.	-1%	.	.	.
CCCCN(C)c1ncnc2c1cnn2-c1cccc(Cl)c1	5%	.	1%	.	.	.
Nc1nc(Sc2ccc([N+](=O)[O-])cc2[N+](=O)[O-])n[nH]1	32µM*	0%	-3%	6	0%	2
C[C@@H]1CN([C@@H](C)CO)C(=O)c2cc(Br)cnc2O[C@@H]1CN(C)C(=O)CN(C)C	.	.	1%	.	.	.
CCOc1ccc(CNC(=O)c2ccc(-c3nc(CSc4ccc(C)cc4)c(C)o3)cc2)cc1	-7%	.	-2%	.	.	.
Cc1ccc(SCCC(=O)N2CCCC2)cc1	40%	1%	-3%	86*	-6%	43*
NC(=NCc1ccccc1)NN=Cc1ccnc2ccccc12	.	.	-19%	.	.	.
COc1ccc(CC(=O)Nc2ccc(-c3noc(-c4ccccc4OC)n3)cc2)cc1	19%	13%	-3%	31	4%	27*
Cc1nc2oc3ccc(Cl)cc3c(=O)c2cc1C(=O)O	-2%	-1%	-27%	-3	-22%	-3
COc1ccc(S(=O)(=O)N2CCOCC2)cc1NC(=O)c1cccs1	-8%	.	-12%	.	.	.
COCCCNC(=O)Cn1c(=O)nc(-c2ccccc2)c2ccccc21	5%	.	3%	.	.	.
CC(C)c1ccc(CC(=O)N2CCC2(C)C(=O)Nc2ccc3c(c2)OCCO3)cc1 (centres undefined)	.	.	-5%	.	.	.
Cc1ccc(C(=O)NCCN2CCOCC2)c(Cl)c1	1%	-7%	5%	28*	-3%	13*
CC(/C=C/c1ccccc1F)=N\NC(=O)c1ccc(Cl)cc1	0%	0%	-24%	29	1%	14*
COC(=O)C(Cc1c[nH]c2ccccc12)NC(=O)CNC(C)=O (centres undefined)	1%	-2%	-5%	-20	5%	-3
CCOC(=O)CSc1nc2c([nH]c3ccccc32)c(=O)n1-c1ccc(OC)cc1	16%	.	0%[15.4 µM]	.	.	.
Cc1ccc(CS(=O)(=O)c2ccc(C(=O)N3CCN(c4ccccn4)CC3)cc2[N+](=O)[O-])cc1	32µM*	-6%	-2%	3	6%	-3
O=C(O)CCC(=O)NNc1ncnc2ccccc12	9%	-11%	-1%	73*	3%	46*
CC1(C)COC(c2ccc3c(c2)OCO3)OC1	.	.	0%	.	.	.
O=C(CSc1nnc2ccccn12)Nc1ccc2c(c1)OCO2	1%	0%	3%	31	5%	18*
NC(=S)N/N=C/c1ccc(-c2cccc([N+](=O)[O-])c2)o1	-2%	-3%	7%	34	-1%	14*
CCOc1ccc(NC(=O)CSc2ncn[nH]2)cc1	4%	.	-2%	11	-13%	18*
C/C(=N\NC(=O)c1cc(C)oc1C)c1ccc(N2CCOCC2)cc1	6%	-1%	1%	54*	0%	37*
